From the supplement of paper PMC6555819

tested on: RARa homodimer (NR concentration 270 nM); assay: PBM binding z-score (relative to random genomic background probes); higher = stronger binding; sequences stand for … in GC…GCGATTGACAGCGTAGAATGAAGG
Method in brief: (§1)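 Antibodies against each partner of ligand-free nuclear receptor dimers (one per run) detected binding on custom Agilent 4×180K protein-binding microarrays after 1 h incubation. The double-stranded probes had 34-nt variable regions carrying direct-repeat seeds, single-nucleotide variants, half-site ablations and random human genomic background sequences. Binding z-scores, from regression-normalized fluorescence, use the random background probes as reference.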

Sequence	PBM binding z-score
ATCTCTAGGTAACAAGTTCAGTGAAAGAGAGGAC	1.19
CGTCCAAGGTCAAACGTCAGTGAAGAGATGACGG	0.465
AGTCACAGTTCAGGACGAGGTAACGTAAAGCACG	0.51
ACAGACAGGTGAGTGAAGGTAGCTCAGCTGGACG	-0.484
TTACCAAGGTGAAAGGTCGTTGGTGCACGCCTTG	-0.639
GCTGCTAGGTCAACTCATGGTCAGCTAAAGCTCG	0.409
CGCACTAGGTCAAGGACAGTGAATCTCCGCACGC	0.00773
CCAACTAGGTCATCCAGGACAGTGAATACATTGA	1.24
GCATATAGGTAGTACAAGGTGAAAGTCCGATTGT	0.249
GTGCCAAGGTGAATAGGTCGTTGATGAGTAGGCG	0.262
CGTCCAAGGTCAATGCTATGTCAGTGAAAGCATT	0.262
CGTCCAAGGTCTATGCTAGGTCAGTGAAAGCATT	0.289
CGAACGAGGGCATGAGTTGATAGAAAATGCCGAT	0.132
CGTCCAAGGTGAAAGGTCAGTGAAGAGATGACGG	1.47
CAAACTATGTCACAGAGGTCAAAGTCCGTGCGTA	1.58
TCTTGAAGATCAAAGGTTAAGAAAGCCGAAGCCT	0.254
TTACCAAGGTGATAGGTCGTTGATGCACGCCTTG	-0.163
TCTGCTTGGTCAGTTGGTCAGCTAACGAGCTGCC	-1.41

tested on: RARb:RXRa (NR concentration 270 nM, RXRa partner concentration 90 nM); assay: as above
Method in brief: as §1

Sequence	PBM binding z-score
TCATATAGGTAACCAGGTGAAAGTCCGTAAGTTA	1
TGAATGAGGCTATAAGATCAGGGAACGTTGCAAA	-0.0944
CCGACTGGGCCAAGGTTACCATAACGCACAGCCA	0.98
AGAATGAGGTTATTAAGGTCAGGGAATTGCGGTC	3.79
CCTTACGAGTCACGAGGTTATAGCACGACGAGCG	0.971
GCTATTAGTTGAAAGGGCCACCGAATGATTCTCG	1.02
GCTATTAGTTGAAAGGGCAACCGCATGATTCTCG	1.71
CCTGCTTGGTCATGGTCAGCTAATCTACAGTATG	1.24
CAAACTAGGTCACAGAGTTCAAAGTCCGTGCGTA	4.91
CGTCAAAGTTCACGGTAACGTAACAGAAAGCAGC	5.25
ATCTCTAGGTAAAGATAATTCAGTGAATGCAAAT	-0.0226
GGAACAAGGGCATTCGAGTTGATAGCATGGCGAT	2.02
CCTACTGGGGCATAAGGTTACCATAAGCCAGCCC	1.74
GATACAGGGTCAAGGCCAGAGCACGCGTATTGAT	4.5
CCTAGTTGGTCAAGGTCACTCACGCTATAGGTAC	4
TAGCCTGGGTCATTGGGCCAGTATAGTACGCATC	3.34
ATCTCTAGTTAAAAGTTCAGTGAATCCCGAGGAT	2.2
TCTGCTAGGTCAGTGGGTCAGCTAACGAGCTGCC	3.77
CCTTACGGGTCACGAGGTTTTAGCACGACGAGCG	4.54
GCTTACGGGTCAAAGGCTATAGCATGAATAGAAT	3.69

Sequence	PBM binding z-score
AGAATGAGGTTATTAAGTTCAGGGAATTGCGGTC	2.35
ACAGACAGGTGATGAAGGTAACTCCGGCTATCAT	0.429
ATCTCTAGGTAACAAGTTCAGTGAAAGAGAGGAC	1.85
CGTCCAAGGTCAAACGTCAGTGAAGAGATGACGG	5.22
AGTCACAGTTCAGGACGAGGTAACGTAAAGCACG	2.08
ACAGACAGGTGAGTGAAGGTAGCTCAGCTGGACG	0.202
TTACCAAGGTGAAAGGTCGTTGGTGCACGCCTTG	3.31
GCTGCTAGGTCAACTCATGGTCAGCTAAAGCTCG	4.46
CGCACTAGGTCAAGGACAGTGAATCTCCGCACGC	3.92
CCAACTAGGTCATCCAGGACAGTGAATACATTGA	3.89
GCATATAGGTAGTACAAGGTGAAAGTCCGATTGT	0.368
GTGCCAAGGTGAATAGGTCGTTGATGAGTAGGCG	2.09
CGTCCAAGGTCAATGCTATGTCAGTGAAAGCATT	5.07
CGTCCAAGGTCTATGCTAGGTCAGTGAAAGCATT	1.62
CGAACGAGGGCATGAGTTGATAGAAAATGCCGAT	1.87
CGTCCAAGGTGAAAGGTCAGTGAAGAGATGACGG	4.62
CAAACTATGTCACAGAGGTCAAAGTCCGTGCGTA	4.19
TCTTGAAGATCAAAGGTTAAGAAAGCCGAAGCCT	2.07
TTACCAAGGTGATAGGTCGTTGATGCACGCCTTG	1.07
TCTGCTTGGTCAGTTGGTCAGCTAACGAGCTGCC	0.775
